{"source": "PubChem BioAssay (NCATS)", "note": "Records with an inconclusive call do not appear. Where a call stands in place of a potency, no number is given. Values without a mark were called inactive. Calls of active or inactive are those of the source. Unless noted, calls come from the whole dose curve."}
{"biological_target": "Cytochrome P450 2C9 (Homo sapiens) (UniProt P11712)", "sequence (P11712 whole entry, looked up)": "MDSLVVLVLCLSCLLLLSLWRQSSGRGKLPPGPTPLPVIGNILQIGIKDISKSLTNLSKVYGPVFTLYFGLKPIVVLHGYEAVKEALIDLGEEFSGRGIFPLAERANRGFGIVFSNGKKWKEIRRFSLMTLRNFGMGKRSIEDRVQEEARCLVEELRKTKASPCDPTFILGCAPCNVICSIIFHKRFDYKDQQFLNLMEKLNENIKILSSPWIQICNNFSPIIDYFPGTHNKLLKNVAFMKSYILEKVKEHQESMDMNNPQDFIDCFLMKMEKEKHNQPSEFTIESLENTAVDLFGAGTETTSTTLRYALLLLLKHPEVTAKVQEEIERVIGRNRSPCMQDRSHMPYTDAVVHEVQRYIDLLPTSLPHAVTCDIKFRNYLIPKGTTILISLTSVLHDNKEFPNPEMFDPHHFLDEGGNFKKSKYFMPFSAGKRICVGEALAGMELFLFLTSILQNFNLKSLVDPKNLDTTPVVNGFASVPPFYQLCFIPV", "test": "Cytochrome P450 family 2 subfamily C member 9 (CYP2C9) small molecule antagonists: luciferase biochemical (cell-free) qHTS assay (AID 1645842; active = well fitted inhibition curve with a large enough effect in the repeat runs; note: nearly all actives have a fitted effect of over 55% in size; note: potency is the fitted concentration of half-maximal effect)", "details": "P450-Glo CYP2C9 enzyme assay, luciferin luminescence; series mostly up to 57.4 µM; activity change, negative = inhibition: at the top concentration", "method_in_brief": "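Luminescence, after 20 min with luciferin detection reagent, reflected CYP2C9 turnover during a 1 h NADPH-driven reaction at 37C. Enzyme-substrate mix contained 0.4% bovine serum albumin and was preincubated with compound 10 min at room temperature.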"}
{"smiles": "C=CCC1=C(C)C(OC(=O)C2C(C=C(C)C)C2(C)C)CC1=O", "note": "(stereo not given)", "Potency": "5.02 µM (active)"}
{"smiles": "CC(C)(C)NC[C@H](O)c1ccc(O)cc1Cl", "activity change, negative = inhibition": "-5.75%"}
{"smiles": "CCOP(=O)(NC(C)C)Oc1ccc(SC)c(C)c1", "note": "(stereo not given)", "Potency": "9.47 µM (active)"}
{"smiles": "CCOCCOC(C)=O", "Potency": "inactive"}
{"smiles": "c1cc2ccc3cccc4ccc(c1)c2c34", "activity change, negative = inhibition": "7.64% [at 115 µM]"}
{"smiles": "COCCOCCO", "activity change, negative = inhibition": "13.7% [at 115 µM]"}
{"system": "not listed separately", "test": "Cytotoxicity counterscreen for inhibitors of SARS-CoV-2 cell entry (AID 1645845); note: nearly all actives have a fitted effect of over 50% in size", "details": "cell viability (SARS-CoV-2 entry assay cells); series mostly up to 57.1 µM; activity change, negative = cytotoxicity: at the top concentration", "method_in_brief": "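Expi293F/hACE2 cells seeded overnight; cpd pin-transferred in DMSO, 1 h preincubation, + media, 48 h 37 C 5% CO2; ATPLite 1step luminescence; normalized to cells and no cells.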", "units": {"activity change, negative = cytotoxicity": "%"}}
{"smiles": "CN(C)NC(=O)CCC(=O)O", "activity change, negative = cytotoxicity": -0.698}
{"smiles": "COc1ccc(C(=O)c2c(C)n(CCN3CCOCC3)c3cc(I)ccc23)cc1", "activity change, negative = cytotoxicity": -39.9}
{"smiles": "CCCC[N+]1(C)[C@H]2CC(OC(=O)[C@H](CO)c3ccccc3)C[C@H]1[C@H]1O[C@H]12", "note": "(stereo not given in full)", "outcome": "inactive"}
{"smiles": "CCOP(=O)(OCC)C(C)NC(=O)N(CCCl)N=O", "note": "(stereo not given)", "Potency": "inactive"}
{"smiles": "O=C(N[C@H]1CN2CCC1CC2)c1ccc(Cl)cc1", "outcome": "inactive"}
{"smiles": "O=C(Oc1ccc([N+](=O)[O-])cc1)N1CCC(C(O)(c2ccc3c(c2)OCO3)c2ccc3c(c2)OCO3)CC1", "outcome": "inactive"}
{"smiles": "Cc1ccccc1-n1c(Cn2cnc3c(N)ncnc32)nc2cccc(C)c2c1=O", "outcome": "inactive"}
{"smiles": "CCCN1CCO[C@@H]2c3cc(O)ccc3OC[C@H]21", "activity change, negative = cytotoxicity": -28.9}
{"smiles": "CCN(CC)C(=O)c1ccc(C2=CC3(CCNCC3)Oc3cccc(O)c32)cc1", "activity change, negative = cytotoxicity": 3.35}
{"smiles": "O=S(=O)(F)Cc1ccccc1", "outcome": "inactive"}
{"smiles": "CCOC(=O)c1c(C(C#N)=CN)c2ccc(Cl)c(Cl)c2n1C", "activity change, negative = cytotoxicity": 1.38}
{"smiles": "C[C@]12CC[C@@H]3[C@@H](CCC4=CC(=O)CC[C@@H]43)[C@@H]1CC[C@@H]2OC(=O)CCc1ccccc1", "outcome": "inactive"}
{"smiles": "O=S(=O)(CC1CS1)c1ccc(Oc2ccccc2)cc1", "note": "(stereo not given)", "outcome": "inactive"}
{"smiles": "C[C@]12CC[C@H]3[C@@H](CCC4=CC(=O)CC[C@@]43C)[C@H]1CC[C@H]2OC(=O)CCC1CCCC1", "outcome": "inactive"}
{"smiles": "CN1[C@H]2CC(O)C[C@H]1[C@H]1O[C@H]12", "note": "(stereo not given in full)", "outcome": "inactive"}
{"smiles": "CCN1C[C@]2(OC(=O)c3ccccc3NC(C)=O)CC[C@H](OC)[C@@]34[C@H]5CC6[C@@H](OC)C[C@](O)(C(C[C@@H]23)[C@@H]14)[C@@]5(O)[C@@H]6OC", "outcome": "inactive"}
{"smiles": "C#CC1(O)CCC2C3CCC4=CC(=O)CCC4(C)C3CCC21C", "note": "(stereo not given)", "activity change, negative = cytotoxicity": -3.77}
{"smiles": "Clc1ccccc1C(c1ccccc1)(c1ccccc1)n1cccn1", "activity change, negative = cytotoxicity": -9.79}
{"smiles": "CN[C@@H]1Cc2cccc3[nH]c(=O)n(c23)C1", "outcome": "inactive"}
